From PubChem BioAssay
This is a sample that favours compounds with a hit; in the whole collection about 0.72% have one here.
RXFP1 agonist: qHTS Assay for Agonists of the Relaxin Receptor RXFP1 | Relaxin receptor 1 (Homo sapiens), Q9HBX9 | HEK293T-RXFP1 cAMP TR-FRET, 30 min; response scale: percent of porcine relaxin response, buffer zero | Potency, µM (top dose mostly 57.5 µM), for inactives: top-dose activation, usual class: activators | 370,000 tested, 0.3% active; note: potency is the fitted concentration of half-maximal effect; % is set by controls: 0 for no effect and ±100 for the full control effect; nearly all actives have a fitted effect of over 60% in size
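cAMP rise read by TR-FRET after 30 min, 37C compound exposure (up to 58 uM) in RXFP1-transfected HEK293 cells with Ro 20174 present. EC50 from Hill-equation fits, with 29 nM porcine relaxin as 100% and buffer as basal.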
ERG-DNA inh: qHTS for Small Molecule Inhibitors of the ERG Ets/DNA interaction | Potency, µM (titrated, usually from 76.9 µM), inactives show at the top dose FP activity, negative = inhibition, actives largely listed as inhibitors | 370,000 tested, 0.028% active | Transcriptional regulator ERG (Homo sapiens), P11308 | fluorescence polarization, His-ERG Ets domain / labelled DNA; active = well fitted inhibition curve with a large enough effect in the polarisation, with a control signal flat; inconclusive = small, poorly fitted or top-dose-only effect, or effect the other way, or a change in a side signal; inactive = no such curve, though single readings can be large or run the other way; the % refers to the polarisation;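 note: polarization taken with two DNA probes labelled with fluorescein and Texas red; potency is the fitted concentration of half-maximal effect; % of control where 0% means no effect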
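His-tagged ERG Ets domain (1 uM in the protein solution; 300mM KCl, 50mM Tris-HCl, 1mM EDTA, 1mM DTT, pH 7.5) received compound, then a probe mix of 5 nM fluorescein-DNA and 100nM Texas-615-DNA. Fluorescence polarization was read for both dyes.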
miR-21 reporter: qHTS Assay for Modulators of miRNAs and/orActivators of miR-21; AID 2288, 2010; 340,000 tested, under 10 active; HeLa miR-21 FLuc reporter, luciferase, 48 h; Potency, µM (series often up to 38.3 µM), inactives show at the top dose activity change, positive = activation, most hits filed as activators;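 note: % of control where 0% means no effect; miR-21 action dims this reporter so a rising signal means less miR-21 action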
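HeLa miR-21-FLuc reporter line, endogenous miR-21; 2000 cells/well in DMEM/10% FBS; compound titration up to ~40uM final, 48 h, 37 degree Celsius; luciferase detection reagent, 15 min lysis, CCD luminescence.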
RXFP1 antag: qHTS Assay for Antagonists of the Relaxin Receptor RXFP1; AID 1259400, 2018; activity change, negative = inhibition, % at 57.5 µM; 350,000 tested, 0.59% active; HEK293-RXFP1, relaxin-stimulated cAMP HTRF, 30 min; active compounds read low; Relaxin receptor 1 (Homo sapiens), Q9HBX9;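 active = activity change of -60% or lower, but not beyond a set lower limit; inconclusive = change between -60% and -40%, or beyond the set limit; inactive = change above -40%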; note: % is set by controls: 0 for no effect and ±100 for the full control effect
Mito fusion act: qHTS Assay for Small Molecule Inhibitors of Mitochondrial Division or Activators of Mitochondrial Fusion. S. cerevisiae fusion-defective mutant growth rescue, CellTiterGlo 48 h. Potency, µM (doses to about 46.1 µM), for the others: at the top dose growth rescue (activation), usual class: activators. 320,000 tested, 0.23% active; note: potency is the fitted concentration of half-maximal effect; % of control where 0% means no effect; nearly all actives have a fitted effect of over 45% in size
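Growth-rescue viability read-out: after 48 h at the non-permissive 37C in glycerol/ethanol YPEG, yeast mitochondrial fusion mutants are measured by CellTiterGlo luminescence; compounds (23 nl pinned per well) restoring growth score as division inhibitors or fusion activators.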
S-ASM inh: Inhibitors of Secretory Acid Sphingomyelinase (S-ASM): qHTS. Sphingomyelin phosphodiesterase (Homo sapiens), P17405. placental ASM, HMU-PC fluorogenic substrate, 60 min. Potency, µM (titrated, usually from 57.5 µM), for inactives: at the top dose activity change, negative = inhibition, most hits filed as inhibitors. 340,000 tested, 0.006% active; note: potency is the fitted concentration of half-maximal effect
Target sequence (P17405 47-631 limits assumed): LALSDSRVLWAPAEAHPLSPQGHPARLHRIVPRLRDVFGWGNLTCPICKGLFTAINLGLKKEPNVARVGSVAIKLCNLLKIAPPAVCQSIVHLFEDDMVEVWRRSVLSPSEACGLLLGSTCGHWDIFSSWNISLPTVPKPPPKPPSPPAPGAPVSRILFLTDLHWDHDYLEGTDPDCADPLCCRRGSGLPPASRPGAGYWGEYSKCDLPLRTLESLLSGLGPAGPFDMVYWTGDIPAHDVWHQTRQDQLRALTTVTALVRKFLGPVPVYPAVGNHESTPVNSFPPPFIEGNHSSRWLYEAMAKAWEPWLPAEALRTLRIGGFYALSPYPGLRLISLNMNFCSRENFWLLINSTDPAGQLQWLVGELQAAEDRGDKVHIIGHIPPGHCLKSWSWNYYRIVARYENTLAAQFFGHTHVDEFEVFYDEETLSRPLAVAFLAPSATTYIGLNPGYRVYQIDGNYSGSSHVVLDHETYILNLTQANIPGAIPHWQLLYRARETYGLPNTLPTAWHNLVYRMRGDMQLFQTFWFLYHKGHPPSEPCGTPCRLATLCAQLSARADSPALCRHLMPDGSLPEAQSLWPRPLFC
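Fluorogenic HMU-PC substrate (9 uM final) is turned over by placental ASM in 60 min at 37 C after a 10 min compound preincubation. Reaction ended by alkaline stop (pH 10), with fluorescence read at 386/447 nm.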
* = called active by the depositor. Unless noted, calls come from the whole dose curve; as a rule, active = well fitted curve in the direction sought with a large enough effect; inconclusive = small, poorly fitted or top-dose-only effect, or another doubt; inactive = no such curve, though single readings can be large; an effect the other way counts as inactive or inconclusive.

How did Cc1ccc(Nc2cc(C)nc3ccc(C)cc23)cc1 do in these assays?
RXFP1 agonist: 0.9%; ERG-DNA inh: 1.0%; miR-21 reporter: 24.9%; RXFP1 antag: -81.6*; Mito fusion act: 2.5%; S-ASM inh: -7.3%

What do the screens show for `COc1ccc(C(=O)O/N=C(\N)c2ccccc2)cc1`?
RXFP1 agonist: 1.6%; ERG-DNA inh: -13.3%; miR-21 reporter: -33.3%; RXFP1 antag: -13.3; Mito fusion act: -5.5%; S-ASM inh: -0.1%

What do the screens show for `O=C(Nc1nc(-c2ccco2)c(-c2ccco2)s1)c1c(F)cccc1Cl`?
RXFP1 agonist: 0.3%; ERG-DNA inh: -2.9%; RXFP1 antag: -22.0; Mito fusion act: 12.6µM*; S-ASM inh: 1.6%

What do the screens show for `COc1ccc2oc(C(=O)OCC(=O)N3CCN(S(=O)(=O)c4ccc(C)cc4)CC3)c(C)c2c1`?
RXFP1 agonist: -0.7%; ERG-DNA inh: 16.0%; miR-21 reporter: -0.4%; RXFP1 antag: -7.3; Mito fusion act: 0.7%; S-ASM inh: -7.3%

Results for COc1ccc(NC(=O)CSCC(=O)Nc2ccc(S(=O)(=O)N3CCCCC3)cc2)cc1 ?
RXFP1 agonist: 1.0%; ERG-DNA inh: -2.2%; miR-21 reporter: 2.1%; RXFP1 antag: -63.6*; Mito fusion act: 1.1%

How did CCC1(c2ccccc2)SC(N)=NC1=O (stereo unspecified) do in these assays?
ERG-DNA inh: -4.3%; RXFP1 antag: 1.3; S-ASM inh: 4.2%

How did CC1(C)SC2C(NC(=O)C(c3ccccc3)S(=O)(=O)O)C(=O)N2C1C(=O)O (stereo unspecified) do in these assays?
RXFP1 antag: -10.0

How did Cc1cccc(CNC(=O)c2oc3c(c2C)-c2nn(Cc4cccc(Cl)c4)cc2CC3)c1 do in these assays?
RXFP1 agonist: 13.4%; ERG-DNA inh: -4.0%; miR-21 reporter: -33.3%; RXFP1 antag: inconclusive

How did O=C(Nc1ccc2nc(SCC(=O)N3CCOCC3)sc2c1)c1cccc(Cl)c1 do in these assays?
RXFP1 agonist: 2.7%; ERG-DNA inh: -2.8%; miR-21 reporter: inconclusive; RXFP1 antag: -82.1*

How did CCOc1ccc(S(=O)(=O)N2CCN(Cc3nc4ccc(C)cc4o3)CC2)cc1 do in these assays?
RXFP1 agonist: 0.8%; ERG-DNA inh: -4.4%; miR-21 reporter: 8.4%; RXFP1 antag: -14.1

Results for COC(=O)c1cc(Br)c(=O)n(-c2nccs2)c1 ?
RXFP1 agonist: 15.8µM*; ERG-DNA inh: -9.6%; miR-21 reporter: -1.1%; RXFP1 antag: 12.3; Mito fusion act: 0.0%; S-ASM inh: 1.9%

Results for CCn1nc(C)cc1-c1nnc(Sc2ncc([N+](=O)[O-])s2)n1C ?
RXFP1 agonist: 1.5%; ERG-DNA inh: 3.9%; miR-21 reporter: inconclusive; RXFP1 antag: -72.8*; Mito fusion act: -67.6%; S-ASM inh: -2.3%

Results for CCc1cc2cc(C(=O)Nc3ccc(F)cc3)sc2s1 ?
RXFP1 agonist: inconclusive; ERG-DNA inh: 2.2%; miR-21 reporter: -65.7%; RXFP1 antag: 9.8; Mito fusion act: 1.8%; S-ASM inh: -1.8%

Results for CC(C)c1ccc(NS(=O)(=O)c2ccc3nc(-c4ccccc4)[nH]c3c2)cc1 ?
RXFP1 agonist: 0.8%; ERG-DNA inh: 2.8%; miR-21 reporter: 30.0%; RXFP1 antag: -68.5*

Results for Cc1ccc(NC(=O)/C(C#N)=C/c2cc(C)n(-c3ccc(Br)cc3)c2C)cc1C ?
RXFP1 agonist: 0.4%; ERG-DNA inh: 10.5%; miR-21 reporter: -4.7%; RXFP1 antag: -63.3*

Results for Cc1cc2occ(CC(=O)NCc3cccs3)c2cc1C(C)C ?
RXFP1 agonist: 2.3%; ERG-DNA inh: -4.6%; miR-21 reporter: -3.8%; RXFP1 antag: -2.7; Mito fusion act: 15.8µM*; S-ASM inh: -1.5%

What do the screens show for `COc1ccc(OCC(=O)N2CCN(C(=O)c3cccc(OC)c3)CC2)cc1`?
RXFP1 agonist: 1.2%; ERG-DNA inh: -4.6%; miR-21 reporter: -0.5%

Results for CCc1cc2cc3c(cc2nc1SCC(=O)Nc1nccs1)OCO3 ?
RXFP1 agonist: 12.6µM*; miR-21 reporter: 0.8%; RXFP1 antag: 9.0; Mito fusion act: -5.5%; S-ASM inh: 0.0%

What do the screens show for `COc1cc(C(=O)O)nc2ccc([N+](=O)[O-])cc12`?
RXFP1 agonist: 3.6%; ERG-DNA inh: -10.4%; miR-21 reporter: -3.5%; RXFP1 antag: 3.7; Mito fusion act: -5.8%; S-ASM inh: -1.9%

Results for CCCCCC(O)(c1ccc(OC)cc1)C(CN1CCOCC1)c1ccccc1 (stereo unspecified) ?
RXFP1 agonist: 4.1%; ERG-DNA inh: -9.4%; miR-21 reporter: 19.1%; RXFP1 antag: -60.7*; Mito fusion act: 8.4%; S-ASM inh: 0.4%

Results for CCCCn1c(=N)n(CCOc2ccccc2OC)c2ccccc21 ?
RXFP1 agonist: -3.7%; ERG-DNA inh: 2.2%; miR-21 reporter: inconclusive; RXFP1 antag: -14.3

What do the screens show for `CC(CN1CCOCC1)C(Cc1ccccc1)(Cc1ccccc1)C(=O)N1CCCC1` (stereo unspecified)?
RXFP1 antag: 7.7

What do the screens show for `Cc1cc(C)c(S(=O)(=O)N2CCN(c3ccccn3)CC2)c(C)c1`?
RXFP1 agonist: -1.4%; ERG-DNA inh: 0.8%; RXFP1 antag: -95.1*; Mito fusion act: inconclusive; S-ASM inh: -3.4%
